# TDP1 cell CPT: DT40-hTDP1 cell growth loss with CPT; chicken DT40 Tdp1-/-;hTDP1 cells + 20 nM CPT, ATP luminescence, 48 h; Potency, µM (doses to about 46.2 µM), for the others: at the highest dose activity change, negative = growth inhibition, actives largely listed as inhibitors; actives 12% (n = 420,000); AID 686979; also: nearly all actives have a fitted effect of over 55% in size
#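 Chicken DT40 Tdp1-/- cells complemented with human TDP1, 400 cells/well, exposed to compounds plus 20 nM camptothecin for at least 48 h at 37 C; viability read as ATP content by CellTiter-Glo luminescence.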
# VP16 counter: Gal4-VP16 reporter inhibition counter-screen. actives 3.5% (n = 310,000). Drosophila S2 Gal4-VP16 UAS-luciferase, luminescence, 20 h. AID 2546. Potency, µM (series often up to 53.6 µM), without a hit: top-dose activity, negative = inhibition, usual class: inhibitors;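 also: Gal4-VP16 expression switched on by copper sulfate through the metallothionein promoter; nearly all actives have a fitted effect of over 50% in size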
# RORg inh: blocks mouse ROR gamma transcriptional activity; actives 5.4% (n = 310,000); P51450; Drosophila S2 Gal4-RORgamma UAS-luciferase reporter, 20 h; Potency, µM (doses to about 53.6 µM), for inactives: at the highest dose activity change, negative = inhibition, hits mostly inhibitors; AID 2551; also: nearly all actives have a fitted effect of over 60% in size
# Target sequence (P51450 whole entry, looked up, the tested form may be a part): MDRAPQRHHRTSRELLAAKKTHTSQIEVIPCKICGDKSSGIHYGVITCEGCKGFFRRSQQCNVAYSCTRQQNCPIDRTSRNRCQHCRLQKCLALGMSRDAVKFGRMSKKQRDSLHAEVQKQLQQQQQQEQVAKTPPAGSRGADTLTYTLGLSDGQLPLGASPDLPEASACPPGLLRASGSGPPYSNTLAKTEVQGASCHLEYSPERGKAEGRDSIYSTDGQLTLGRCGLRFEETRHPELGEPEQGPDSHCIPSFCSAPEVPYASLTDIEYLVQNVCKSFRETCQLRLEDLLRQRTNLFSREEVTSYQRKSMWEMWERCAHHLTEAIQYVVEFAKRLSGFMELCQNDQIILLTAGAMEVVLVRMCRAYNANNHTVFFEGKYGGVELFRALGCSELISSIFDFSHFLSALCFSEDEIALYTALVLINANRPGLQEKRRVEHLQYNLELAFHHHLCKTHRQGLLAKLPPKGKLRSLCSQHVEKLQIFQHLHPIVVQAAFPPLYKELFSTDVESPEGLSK
#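 Stably transfected Drosophila Schneider cells are the test system, with ROR gamma fused to Gal4 and luciferase under UAS control; luminescence is read after 20 hr of 700 uM copper sulfate induction at ambient temperature.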
# ALOX12 inh: blocks human arachidonate 12S-lipoxygenase | P18054 | purified 12hLO, xylenol orange hydroperoxide absorbance | Potency, µM (highest dose often 108 µM), without a hit: at the highest dose activity change, negative = inhibition, most hits filed as inhibitors | actives 1.1% (n = 580,000) | AID 1671190
#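 Purified human 12hLO at 150 nM in 25 mM Hepes, 0.01% Triton X-100, pH 7.0, preincubated 15 min at room temperature with compound. Reaction started with 40 uM arachidonic acid, 30 min at room temperature. Hydroperoxide measured by Fe-xylenol orange, 573/405 nm absorbance ratio.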
# DT40 TDP1 no CPT: qHTS for Inhibitors of human tyrosyl-DNA phosphodiesterase 1 (TDP1): qHTS in cells in absence of CPT; DT40 Tdp1-/- hTDP1 cells, no CPT, ATP luminescence, 48 h; Potency, µM (series often up to 46.2 µM), for the others: at the top dose activity change, negative = growth inhibition, actives largely listed as inhibitors; actives 15% (n = 420,000); also: nearly all actives have a fitted effect of over 55% in size
#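 No-CPT arm: Tdp1-/-;hTDP1 DT40 cells (400/well) plus compounds, incubated ≥48 hr at 37 °C. Readout CellTiter-Glo luminescence.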
# ELG1 DNA repair: ELG1-dependent DNA repair inhibition; HEK293T ELG1-luciferase reporter, luminescence, 16 h; DNA damage induced by 5-fluorouridine; Potency, µM (series often up to 46.1 µM), without a hit: at the top dose activity change, negative = inhibition, usual class: inhibitors; actives 2.3% (n = 330,000); AID 504467; also: nearly all actives have a fitted effect of over 55% in size
#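 In this reporter screen, reduction of luminescence relative to DMSO vehicle indicated activity. Compounds and 5-fluorouridine were added together to 2,000 cells per well, incubated for 16 hr at 37 °C, then developed with ONE-Glo.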
# Active calls of the source: *; ? = inconclusive; nt = no result given; ! = not confirmed by another sample; [ ] = another dose, or the depositor's remark. Most compounds without a hit are left out; they make up all but 15% or so of the library. Calls follow the shape of the dose curve; as a rule, active = well fitted curve in the direction sought with a large enough effect; inconclusive = small, poorly fitted or top-dose-only effect, or another doubt; inactive = no such curve, though single readings can be large; an effect the other way counts as inactive or inconclusive. % is scaled to controls: 0 for no effect and ±100 for the full control effect; potency is read from the fitted curve at half-maximal effect.
SMILES,TDP1 cell CPT,VP16 counter,RORg inh,ALOX12 inh,DT40 TDP1 no CPT,ELG1 DNA repair
Cc1noc(C)c1CC(=O)N1CC(=O)N(C2CCCCC2)CC(OCc2ccccc2)C1 (configuration not stated),nt,nt,nt,0%,nt,nt
CC(C)NC(=O)NC[C@H]1COCc2nc3cc(C(F)(F)F)ccc3n21,nt,nt,nt,11%[176 µM],nt,nt
Cc1ccn2cc(-c3cccc(NC(=O)C(C)C)c3)nc2c1,15µM*,?,4µM*,2%,29µM*,?
COc1ccccc1OC[C@H](O)COC(N)=O,nt,-5%[17 µM],13%[2.98 µM],nt,nt,nt
CC1CCN(c2ccc(NC(=O)c3ccccc3SC3CCS(=O)(=O)C3)cc2)CC1 (configuration not stated),nt,nt,nt,6.3µM*,nt,nt
Cc1cccc(NC(=O)c2ccc3c(c2)OCCO3)c1,-25%,?,?,-13%,?,?
COc1cccc(NC(=O)Cn2c(SCC(=O)N3CCOCC3)nc3ccccc32)c1,-5%,1%,27%,14%,-9%,10%
Cc1cccc(CS(=O)(=O)c2ncc(Cl)c(C(=O)Nc3nnc(C(C)C)s3)n2)c1,4.6µM*,?,0.022µM*,?,13µM*,?
CCOc1cc(/C=C/c2cc(C(F)(F)F)[nH]c(=O)n2)ccc1O,?,-8%,-40%,?,?,?
Cc1ccc(Nc2nc(COC(=O)c3ccc4c(c3)C(=O)N(C)C4=O)cs2)cc1,nt,nt,nt,44%,nt,nt
CCOC(=O)C1=C(C)NC(C)=C(C(=O)OCC)C1c1cccc([N+](=O)[O-])c1,?,nt,nt,?,23µM*,nt
S=C(Nc1ccccc1)N1CCc2ccccc21,4%,16µM*,11µM*,-46%,-1%,17%
COc1ccc(-c2[nH]ncc2/C=C(\C#N)C(=O)NC2CC2)cc1,?,18%,27%,-5%,?,18µM*
COc1ccc2c(c1)OC[C@H]1[C@H]2N2C(=O)CN(C)C(=O)[C@@]2(C)[C@H]1c1ccccc1,?,nt,nt,-19%,-18%,8%
COc1ccc(C(=O)Nc2nc3ccccc3[nH]2)cc1S(=O)(=O)N1CCCC1,-35%,?,11µM*,72%,?,-1%
Cc1nc2ccccc2n1Cc1ccc(Cl)cc1,10µM*!,10µM*,?,23%,7.3µM*,23%
Cc1noc([C@@H]2CN(S(=O)(=O)c3ccc4c(c3)OCCO4)C[C@H]2C(N)=O)n1,nt,nt,nt,6%,nt,nt
O=C(c1ccccc1NS(=O)(=O)c1ccccc1[N+](=O)[O-])N1CCOCC1,-7%,?,2%,-11%,-14%,15%
S=c1nc2ccccc2c2nc(-c3ccccc3Br)[nH]n12,2.1µM*,2.2µM*,0.45µM*,-8%,1µM*,-7%
COCCCn1c(SCc2ccccc2F)nc2c(sc3ccccc32)c1=O,?,nt,nt,-20%,15µM*,nt
Cc1ccc(/C=N/N2CCN(Cc3ccccc3)CC2)s1,-28%,-15%,43%,0%,-16%,?
C=CCNc1ncnc2c1ncn2C1OC(CO)C(O)C1O (configuration not stated),18µM*,-10%,4%[10 µM],44%,21µM*,-19%
N#Cc1ccc(CS(=O)(=O)Cc2ccc(Cl)c(Cl)c2)cc1,nt,nt,nt,-14%,nt,nt
O=C(NC(c1ccc(-c2ccccc2)cc1)c1cnccn1)C1CCN(Cc2cccs2)CC1 (configuration not stated),?,nt,nt,-1%,?,nt
C[C@]12CC[C@@H]3c4ccc(O)cc4CC[C@H]3[C@@H]1C[C@@H](O)[C@@H]2O,?,-13%,-5%,9%,-16%,-4%
SMILES,TDP1 cell CPT,VP16 counter,RORg inh,ALOX12 inh,DT40 TDP1 no CPT,ELG1 DNA repair
O=C(CCN1CCCC1)c1cccs1,0.73µM*,-1%,6%,0%,1.5µM*,-9%
Cc1cc(/C=C(/C#N)C(=O)OC(C)C)cc(C)c1OC(F)F,nt,nt,nt,40%,nt,nt
COc1ccc(N2CCN(c3nc4c(C)cccn4c(=O)c3/C=C(\C#N)C(N)=O)CC2)cc1,?,2%,18%,-26%,?,13µM*
CCOC(=O)N1CCC(n2c(SCC(=O)NCc3ccco3)nc3ccsc3c2=O)CC1,23µM*,-3%,12%,nt,18µM*,?
Cc1ccc(C)c(Nc2nc(N3CCOCC3)nc3nccnc23)c1,nt,nt,nt,10%,nt,nt
CC1CCN(c2ccc(NC(=O)c3cccnc3Cl)cc2)CC1,-19%,6%,35%,-18%,?,5%
CC(C)c1nnc(NC(=O)c2nc(SCc3ccc(F)cc3)ncc2Cl)s1,-20%,nt,nt,7%,-3%,nt
CCc1c(C)nc2ncnn2c1N1CCC(C(=O)N2CCN(c3ccc(F)cc3)CC2)CC1,16µM*,-17%,40%,-21%,15µM*,23µM*
CN(C)c1ccc(-c2ccc3ncnc(NC4CC4)c3c2)cc1,8.2µM*,-4%,26%,-25%,13µM*,nt
CC(=O)c1ccc(NC(=O)C2CCCN(S(=O)(=O)c3ccc(Br)s3)C2)cc1 (configuration not stated),-5%,nt,nt,?,-6%,nt
CN1CCC(N[C@H]2C[C@@H](Cc3cc(CN(C)Cc4ccccc4)on3)C2(C)C)CC1,nt,nt,nt,20%[176 µM],nt,nt
Cc1cccc(-n2cc(CN3CCN(c4ccccn4)CC3)c(-c3cccc(F)c3)n2)c1,?,6%,3%,-7%,-3%,-10%
O=C(c1cccc(O)c1)N1CCc2c(n(CCOc3ccccc3)n(-c3ccccc3)c2=O)C1,nt,nt,nt,21%,nt,nt
COc1ccc(S(=O)(=O)N(C)c2ccc(C(=O)NCc3ccccn3)cc2)cc1OC,-5%,5%,-6%,1%,-21%,-3%
COc1ccc(CCn2c(=S)[nH]c(=O)c3cccnc32)cc1OC,0.22µM*,nt,nt,nt,0.1µM*,nt
CCOC(=O)/C(=N\Nc1ccc(C(C)=O)cc1)c1csc(Nc2ccccc2)n1,?,?,?,-17%,10µM*,?
O=C(COc1ccc(Cl)cc1Cl)Nc1ccccn1,-19%,2.8µM*,-3%,-10%,-6%,?
COc1ccccc1NC(=O)C1=C(C)Nc2nc(SCc3ccccc3F)nn2C1c1cccs1 (configuration not stated),8.2µM*,nt,nt,-14%,9.2µM*,nt

# Source: PubChem BioAssay
